Experimental data: PubChem BioAssay AID463218 (Sanford-Burnham Center for Chemical Genomics, 2010)
In all, about 4,400 compounds went through this assay and about 3,700 (84%) were called active.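 How the source made its calls: active means inhibition above about 39% in either of two replicate wells at 20 µM (limit read from the data); inactive means the rest.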 The set was probably picked from earlier hits. The list is a sample of the results.

Test: growth inhibition of tim23-1 ts yeast, retest – luminescence, single concentration, confirmation (AID 463218);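 further: temperature-sensitive tim23-1 mutant grown at 25 °C; 0% = DMSO wells with yeast and 100% = medium wells without yeast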
Details: S. cerevisiae tim23-1 growth, BacTiter-Glo luminescence, 24 h; at 20 µM; stronger effect = higher value

inhibition, inactive:
O=C(COC(=O)c1ccc(O)cc1O)c1ccc2c(c1)OCCO2 21%
CN1C(=O)/C(=N/OC(=O)c2ccccc2Br)c2ccccc21 -64.7%
COc1ccc(CS(=O)/C(Cl)=C(/Cl)C(=O)Nc2ccc(OC)nc2)cc1 (configuration not stated) -9.55%
CC(C)c1ccc(NC(=S)NC2CC3C=CC2C3)cc1 (configuration not stated) 36.4%
C/C(=N\NC(=S)NCc1ccccc1)c1ccc(Cl)cc1 36.7%

inhibition, active:
Cc1cc(C(=O)N/N=C\C(Br)=C\c2ccccc2)c(C)o1 50.8%
CCOc1cc(NC(=O)c2ccccc2C(=O)O)c(OCC)cc1NC(=O)c1ccccc1F 66.5%
CC(=NCc1ccco1)C1=C(O)c2ccccc2C1=O 50.4%
Cc1ccc(Oc2cnn(-c3ccccc3)c(=O)c2Br)cc1 39.4%
Cc1ccc2nc(-c3ccc(NC(=O)c4cccnc4)cc3)oc2c1 42.7%
Cc1cccc(C)c1NC(=O)C(Cl)C(=O)c1ccccc1 (configuration not stated) 68.8%
O=C(/C=C/c1ccccc1)c1ccccc1O 62.4%
Cc1ccc(C(=O)COc2cccc(NC(=O)c3ccco3)c2)cc1 52.7%
O=C(NCCc1ccc(F)cc1)c1ccc(S(=O)(=O)N2CCCCC2)cc1 56%
Cc1ccc(-c2ccc(/C=N/NC(=O)CN3CCOCC3)o2)cc1[N+](=O)[O-] 76.8%
COc1ccc(-c2cc(C3CCN(c4ncccc4[N+](=O)[O-])CC3)[nH]n2)cc1 46%
Cc1cccc(/C(N)=N/OC(=O)c2ccccc2Cl)c1 75.3%
CSC(=S)N/N=C/c1c[nH]c2ccccc12 52.5%
O=Cc1cn(-c2ccccc2)nc1-c1ccccn1 57.2%
Cc1ccccc1C1=N/C(=C/c2cccnc2)C(=O)O1 57%
N/C(Cc1ccc([N+](=O)[O-])cc1)=N\OC(=O)COc1ccc2ccccc2c1 72.3%
Cc1nn(-c2ccccc2)c(Cl)c1/C=C/C(=O)c1ccc(O)cc1 43.2%
COc1ccc(S(=O)(=O)N2CCN(C(C)C(=O)Nc3ccc(C(C)C)cc3)CC2)cc1 (configuration not stated) 51.4%
CCN1C(=O)/C(=C2\SC(N3CCCCC3)=NC2=O)c2ccccc21 41.5%
O=c1c2cc(Br)ccc2nc(-c2cccc(Cl)c2)n1O 60.2%
COc1ccc(/C=C(\C#N)C(=O)ONC2=NCCCCC2)cc1 81.6%
O=C(CSc1cccc2cccnc12)N/N=C/c1cccnc1 62%
COc1cccc(C2Nc3cccc4cccc(c34)N2)c1 77.5%
N/C(=N\OC(=O)c1cc(-c2ccccc2)nc2ccccc12)c1ccncc1 80.8%
O=C1CSC(=S)N1c1ccc(Cl)c(Cl)c1 76%
O=[N+]([O-])c1ccccc1S(=O)(=O)Nc1cccc2cccnc12 59.1%
COC(=O)c1c(NC(=O)CSc2nncs2)sc2c1CCCCC2 46.1%
Cc1ccc(Nc2nc(-c3ccc(O)cc3O)cs2)nc1 70.4%
Clc1ccc(Nc2ccc3ccccc3n2)cc1 43.8%
CCOc1cc(/C=C2\SC(N3CCCC(C)C3)=NC2=O)ccc1O (configuration not stated) 43%
O=C1[C@@H](c2ccccc2)[C@@H](c2ccccc2)N1c1cccnc1 71.3%
COc1ccc(NC(=O)Nc2cccc3cccnc23)cc1 42.3%
